# Bioassay records from PubChem BioAssay.
# Tau fluor counter: counter-screen for tau fibril formation inhibitors | Potency, µM (highest dose often 57.7 µM) | tau K18 P301L Alexa594 fluorescence, heparin fibrillization | actives 0.93% (n = 280,000); also: nearly all actives have a fitted effect of over 55% in size
#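 Human tau K18 P301L (15 uM unlabeled, 0.24 uM Alexa 594-labeled) in 100 mM sodium acetate pH 7 with 20 uM heparin, 6 hr at 37 C. ThT 30 uM added, 1 hr ambient; Alexa 594 FP and total fluorescence read at 555/632 nm.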
# Tau fibril ThT: inhibitors of human tau fibril formation, thioflavin T binding | Potency, µM (series often up to 57.4 µM), actives largely listed as inhibitors | actives 2.1% (n = 270,000) | recombinant tau K18 P301L (four-repeat tau fragment), heparin-induced fibrillization, ThT fluorescence | P10636; also: nearly all actives have a fitted effect of over 55% in size
# Target sequence (P10636 561-689 P618L limits assumed): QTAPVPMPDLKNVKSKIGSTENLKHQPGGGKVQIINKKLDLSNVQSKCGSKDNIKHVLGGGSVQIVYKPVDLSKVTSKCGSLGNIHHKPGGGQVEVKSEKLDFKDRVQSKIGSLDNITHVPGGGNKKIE
#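 Aggregation was driven by heparin (20 uM final) acting on recombinant tau […] bearing P301L in 100 mM sodium acetate pH 7; fibrils were detected with Thioflavin T.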
# G9a block: G9a (human) methyltransferase inhibition; Q96KQ7; G9a H3K9 monomethylation, AlphaScreen, 2 h; Potency, µM (titrated, usually from 102 µM), most hits filed as inhibitors; actives 8.8% (n = 350,000); AID 504332; also: nearly all actives have a fitted effect of over 75% in size
# Target sequence (Q96KQ7 913-1193 limits assumed): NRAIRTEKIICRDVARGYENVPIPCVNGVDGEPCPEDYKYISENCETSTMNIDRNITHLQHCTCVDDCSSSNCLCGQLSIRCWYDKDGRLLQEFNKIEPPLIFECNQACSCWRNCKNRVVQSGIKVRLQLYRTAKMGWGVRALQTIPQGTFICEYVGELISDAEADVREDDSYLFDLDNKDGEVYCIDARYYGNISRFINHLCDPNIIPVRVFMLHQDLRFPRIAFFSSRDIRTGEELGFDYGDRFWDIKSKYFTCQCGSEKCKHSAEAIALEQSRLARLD
#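 AlphaScreen read-out: biotin-H3K9 peptide (500 nM) methylation by 20 nM enzyme with 20 uM SAM, 2 h at room temperature after 15 min compound preincubation; anti-monomethyl H3K9 antibody plus donor/acceptor beads, 10 min dark.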
# Sfp inh: inhibitors of Bacillus subtilis Sfp phosphopantetheinyl transferase. Potency, µM, usual class: inhibitors. actives 3.5% (n = 310,000). Q9F4F7. Biochemical Sfp PPTase activity, qHTS;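 also: the enzyme is Sfp with the accession as filed and its product quenches rhodamine fluorescence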
#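 With Hepes-Na pH 7.6 buffer containing 10 mM MgCl2, Sfp (15 nM) modified BHQ-2-YbbR (12.5 uM) using rhodamine-CoA (5 uM). Two reads 30 minutes apart at 525/598 nm yielded each well's rate.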
# FBPA coupling cs: inhibits coupling enzyme system, counter-screen for aldolase hits. actives 0.67% (n = 290,000). coupling enzyme system counterscreen, AmpLite Red fluorescence. AID 2472. activity change, negative = inhibition, % at 58.2 µM, hits read low; in the data active = activity change below about -30%
#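 Compounds tested against the coupling enzymes alone at 57.5 uM final; readout was AmpLite Red fluorescence (525/598 nm) after 20 min at RT.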
# Tau FP inhib: inhibitors of human tau fibril formation; P10636; K18 P301L tau heparin fibrillization, Alexa594 FP, 6 h; Potency, µM (titrated, usually from 57.7 µM), actives largely listed as inhibitors; actives 0.39% (n = 280,000); AID 1468; also: nearly all actives have a fitted effect of over 55% in size
#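 Recombinant K18 P301L […], labeled with Alexa 594 at 0.24 uM over 15 uM unlabeled; heparin inducer 20 uM final; 37 C, 6 hr; FP endpoint.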
# Hits are given with their value; . = inactive; ? = inconclusive; / = no result given; ! = a repeat was not active; [ ] = another dose, or the depositor's remark. Shown are actives, neighbours in structure and some others; about 11% of the full set was active somewhere. Unless noted, calls follow the shape of the dose curve; as a rule, active = well fitted curve in the direction sought with a large enough effect; inconclusive = small, poorly fitted or top-dose-only effect, or another doubt; inactive = no such curve, though single readings can be large; an effect the other way counts as inactive or inconclusive.
SMILES,Tau fluor counter,Tau fibril ThT,G9a block,Sfp inh,FBPA coupling cs,Tau FP inhib
CCN(CC)CCCNC(=O)c1nn(-c2ccc(C)cc2)c(=O)c2c1c1ccccc1n2C,.,.,.,/,/,.
Cc1ccccc1N1CCN(Cc2c[nH]c3ccccc23)CC1,.,.,31.6µM,.,.,.
Cn1c(O)c(C2=c3ccccc3=NC2=O)sc1=Nc1ccc(Cl)cc1,?,10µM,.,.,.,.
N#Cc1nc(COc2ccccc2F)oc1NCc1ccc(F)cc1,?,.,35.5µM,.,.,.
Cc1c(-c2cccc(NC(=O)Nc3ccc(Cl)cc3)c2)nc2ncccn12,10µM[quencher],.,?,/,/,20µM
O=C(c1ccccc1)c1ccc2nc(Nc3ccccc3Cl)c3nncn3c2c1,.,.,.,/,/,?
COc1cc(Nc2nc3c(S(=O)(=O)c4ccccc4)nnn3c3ccc(Cl)cc23)cc(OC)c1,.,.,.,/,/,.
COc1cc(C)ccc1OCc1cc(C(=O)N2CCN(C)C[C@@H]2c2ccccc2)no1,/,/,.,.,/,/
Cc1cccc(NC(=S)N/N=C/c2c[nH]c3ccccc23)c1,8.91µM[quencher],15.8µM,.,.,.,?
CN1/C(=C\C=C2/C(=O)Oc3ccccc3C2=O)C(C)(C)c2ccccc21,?,?,?,.,.,.
COc1cc(C2NC(=O)C(C#N)=C(S)N2c2ccccc2)ccc1OC(C)C (stereo not drawn),.,?,?,40µM,.,?
Cc1cc(C)n2nc(SCC(=O)c3ccccc3)nc2n1,.,.,.[2.33 µM],.,.,.
CC1=C(C(=O)OCc2ccccc2)C(c2ccc(N(C)C)cc2)NC(=O)N1 (stereo not drawn),.,.,10µM,.,.,.
Cc1cc(C)c(S(=O)(=O)NCc2ccc3c(c2)CCN3C(=O)c2ccccc2)c(C)c1,.,.,.,/,/,.
Cc1ccc(CN2CCN(c3ccccn3)CC2)s1,.,.,10µM,56µM,.,.
COc1cccc(CN(C)CC(=O)Nc2cccc3ccccc23)c1,.,.,10µM,.,.,.
Cc1ccnc(N/N=C/c2ccccc2)n1,.,.,.,.,.,.
Cn1cc([N+](=O)[O-])c(C(=O)N2CCCCCC2)n1,/,/,.,.,/,/
CN1CCCCC1CCN1c2ccccc2Sc2ccc(S(C)=O)cc21 (stereo not drawn),.,.,5.62µM!,.,.,?
CC1=C2C(CCS2(=O)=O)CC2(C1)C(=O)OC(C)(C)OC2=O (stereo not drawn),.,.,50µM,.,.,.
Cc1nn(-c2nnc(C)c(=O)[nH]2)c(C)c1SCC(=O)Nc1ccc(F)cc1,.,.,?,31.6µM,.,.
Cc1ccc2c(CN3CCCCC3C)cc(=O)oc2c1 (stereo not drawn),/,/,.,.,.,/
Cc1cccc(N(Cc2ccccc2)C(=O)c2ccc(S(C)(=O)=O)cc2)c1,/,/,?,.,/,/
COC(=O)c1ccc(C2/C(=C(/O)c3ccc(OC)cc3)C(=O)C(=O)N2c2cc(C)on2)cc1 (stereo not drawn),.,.,.[12.7 µM],.,.,.
C=CCn1c(-c2cccc(OC)c2)nc2nc3ccccc3nc21,.,?,.,.,.,.
SMILES,Tau fluor counter,Tau fibril ThT,G9a block,Sfp inh,FBPA coupling cs,Tau FP inhib
Cc1ccc(CONC(=O)c2ccc([N+](=O)[O-])cc2)cc1,/,/,.[12.7 µM],/,/,/
CCOC(=O)c1nn2c(C(F)(F)F)cc(-c3ccc(C)cc3)nc2c1Cl,.,.,.,/,/,.
O=S1(=O)c2ccccc2N=NN1Cc1ccc(Cl)c(Cl)c1,.,?,2.8µM,56µM,.,.
c1ccc(COc2cccc(CN3CCN(c4ccccn4)CC3)c2)cc1,.,.,3.2µM,.,.,.
CC1CN(C(=O)COC(=O)c2ccc(N)c([N+](=O)[O-])c2)CC(C)O1 (stereo not drawn),.,.,.,.,.,.
CCOC(=O)c1ccc(NC(=O)c2sc3nc(N4CCOCC4)c4c(c3c2N)CCCC4)cc1,/,/,.,.,/,/
COc1cc(O)c2c(=O)cc(-c3ccc(OC)c(-c4c(O)cc(O)c5c(=O)cc(-c6ccc(O)cc6)oc45)c3)oc2c1,?,.,.[2.33 µM],.,.,?
CCOc1cc(-c2nnc(SCC(=O)NCc3ccccc3)nc2-c2ccc(OC)c(OCC)c2)ccc1OC,.,.,7.94µM,/,/,.
COCCCNCCCCOc1ccc(C)cc1[N+](=O)[O-],.,.,11µM,.,.,.
O=C(CS(=O)(=O)c1ccccc1)Nc1nccs1,/,/,.,.,.,/
CCCn1c2ccccc2c2cnn(CC(=O)N3CCN(c4ccccc4F)CC3)c(=O)c21,.,.,.,/,/,.
COc1ccc(CCNc2oc(COc3ccccc3F)nc2C#N)cc1,?,?,35.5µM,.,.,.
COc1ccccc1NC1=C(Cl)C(=O)N(c2ccccc2)C1=O,.,?,45µM,.,.,.
Cc1ccc(C)c(S(=O)(=O)N(C)C2CCS(=O)(=O)C2)c1 (stereo not drawn),/,/,.[0.501 µM],/,/,/
Clc1cccc(N2CCN(c3nnnn3-c3ccccc3)CC2)c1,.,.,.,.,.,.
N#Cc1c(Nc2cccc(F)c2)sc2c(O)cc(=O)[nH]c12,?,?,?,.,.,.
COc1ccc(Cl)cc1NC(=O)C1CSC(c2ccncc2)=N1 (stereo not drawn),.,?,11µM,?,.,.
O=c1c(O)c(-c2cccc(O)c2)oc2ccccc12,.,?,/,45µM,.,.
COc1cc2ncc(C(=O)c3ccccc3)c(N3CCN(Cc4ccccc4)CC3)c2cc1OC,.,?,35µM,.,.,.
Cc1ccc(-n2c(=O)c3ccc(C(=O)NCc4ccccc4Cl)cc3n(Cc3ccccc3F)c2=O)cc1,.,.,.,/,/,.
O=C(Nc1ccccc1)N(CCCN1CCOCC1)Cc1cccs1,.,.,.,.,.,.
CCOc1cc(/C=N/NC(=O)C(=O)NC2CC2)cc(Br)c1O,.,.,8.9µM,.,.,.
CCOC(=O)C1CCN(S(=O)(=O)c2cc3c4c(c2)CC(=O)N4CCC3)CC1,.,.,.,/,/,.
O=S(=O)(NC(=S)c1ccccc1)c1ccc(F)cc1,/,/,79µM,.,.,/
NC(=O)CC(NC(=O)c1ccccc1)c1ccc(N2CCN(c3ccccc3)CC2)c([N+](=O)[O-])c1 (stereo not drawn),/,/,/,.,.,/
COc1ccccc1NC(=O)CSc1ccc(-c2ccco2)nn1,/,/,?,45µM,/,/
COc1ccc(-n2c(C)cc(/C=C3/SC(=S)N(C)C3=O)c2C)cc1,.,?,.,.,.,.
O=C(CSc1cccc[n+]1[O-])Nc1cccc(S(=O)(=O)NC2=NCCCCC2)c1,.,.,?,.,.,.
Cc1ccc(C(=O)N[C@H](C(=O)OCc2cc(=O)n3c(n2)sc2ccccc23)C(C)C)cc1,.,.,40µM,.,.,.
N=C(N)SCc1ccc(O)c([N+](=O)[O-])c1,.,?,32µM,79µM,.,.
